Sfp PPTase inh – qHTS Assay for Inhibitors of Bacillus subtilis Sfp phosphopantetheinyl transferase (PPTase). Biochemical Sfp PPTase activity, qHTS. Potency, µM, for the others: largest response in the series, negative = inhibition, hits mostly inhibitors. actives 3.5% (n = 310,000). AID 1490, 2009;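 note: the enzyme is Sfp with the accession as filed and its product quenches rhodamine fluorescence; 0% = enzyme reaction without inhibitor and -100% = no enzyme wells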
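Buffer: 50 mM Hepes-Na pH 7.6, 10 mM MgCl2, 0.01% Nonidet P-40, 0.01% BSA. Enzyme 15 nM, pre-exposed to compound 15 min; substrates then added and fluorescence change tracked over 30 min.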
ALDH1A1 inh – qHTS Assay for Inhibitors of Aldehyde Dehydrogenase 1 (ALDH1A1); Aldehyde dehydrogenase 1A1 (Homo sapiens), P00352; Purified ALDH1A1, NADH fluorescence, propionaldehyde substrate; Potency, µM (series often up to 75.3 µM), for inactives: at the top dose activity, negative = inhibition, usual class: inhibitors; actives 7.3% (n = 220,000); AID 1030, 2008; active = well fitted inhibition curve with a large enough effect, not every such curve was filed as active; inconclusive = small, poorly fitted or top-dose-only effect, or another doubt; inactive = no such curve, though single readings can be large or run the other way;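 note: plate controls were no enzyme wells and a reference inhibitor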
PLK1 PBD inh – qHTS for Inhibitors of PLK1-PDB (polo-like kinase 1 - polo-box domain): Primary Screen | Serine/threonine-protein kinase PLK1 (Homo sapiens), P53350 | Plk1 PBD binding of FITC phosphopeptide, fluorescence polarization | Potency, µM, inactives show max response, negative = inhibition, most hits filed as inhibitors | actives 2.8% (n = 360,000) | AID 720504, 2013; note: series mostly up to about 57 µM; nearly all actives have a fitted effect of over 65% in size
RORg inh – qHTS for inhibitors of ROR gamma transcriptional activity; Nuclear receptor ROR-gamma (Mus musculus), P51450; Drosophila S2 Gal4-RORgamma UAS-luciferase reporter, 20 h; Potency, µM (series often up to 53.6 µM), for the others: at the top dose activity change, negative = inhibition, hits mostly inhibitors; actives 5.4% (n = 310,000); note: nearly all actives have a fitted effect of over 60% in size
Target sequence (P51450 whole entry, looked up, the tested form may be a part): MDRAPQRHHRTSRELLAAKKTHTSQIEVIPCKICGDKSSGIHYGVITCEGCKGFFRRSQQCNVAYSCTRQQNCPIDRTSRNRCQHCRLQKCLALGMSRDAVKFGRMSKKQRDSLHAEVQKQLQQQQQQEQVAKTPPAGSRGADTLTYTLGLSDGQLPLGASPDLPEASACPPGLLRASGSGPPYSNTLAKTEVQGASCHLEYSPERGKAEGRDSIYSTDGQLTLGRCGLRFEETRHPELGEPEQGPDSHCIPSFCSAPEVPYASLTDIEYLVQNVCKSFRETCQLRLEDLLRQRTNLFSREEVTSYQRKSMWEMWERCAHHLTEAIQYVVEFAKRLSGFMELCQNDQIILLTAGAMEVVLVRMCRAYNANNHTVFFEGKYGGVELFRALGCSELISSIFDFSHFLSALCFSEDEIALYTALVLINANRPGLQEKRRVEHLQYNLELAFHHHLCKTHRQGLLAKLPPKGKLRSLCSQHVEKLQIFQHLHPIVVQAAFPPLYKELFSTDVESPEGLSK
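In this cell-based reporter format, copper sulfate (700 uM final) drives Gal4–ROR gamma fusion expression from a metallothionein promoter in Drosophila Schneider cells; compounds preincubated 1 hr, reporter read after 20 hr at ambient temperature.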
VP16 counter – VP16 counterscreen qHTS for inhibitors of ROR gamma transcriptional activity; actives 3.5% (n = 310,000); AID 2546, 2010; Potency, µM (titrated, usually from 53.6 µM), for the others: at the highest dose activity, negative = inhibition, hits mostly inhibitors; Drosophila S2 Gal4-VP16 UAS-luciferase, luminescence, 20 h;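 note: Gal4-VP16 expression switched on by copper sulfate through the metallothionein promoter; nearly all actives have a fitted effect of over 50% in size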
* = called active by the depositor; ? = inconclusive; nt = no result given; [ ] = dose if it differs, or a comment. Hits are enriched below; roughly 12% of the tested compounds scored in any of these assays. Unless noted, calls come from the whole dose curve; as a rule, active = well fitted curve in the direction sought with a large enough effect; inconclusive = small, poorly fitted or top-dose-only effect, or another doubt; inactive = no such curve, though single readings can be large; an effect the other way counts as inactive or inconclusive. Unless noted, % is set by controls: 0 for no effect and ±100 for the full control effect; potency is the fitted concentration of half-maximal effect.

SMILES	Sfp PPTase inh	ALDH1A1 inh	PLK1 PBD inh	RORg inh	VP16 counter
FC(F)(F)c1ccc(-c2nc(=S)[nH][nH]2)cc1	56µM*	nt	-25%	2.5µM*	-13%
CCN(CC)CCNC(=O)C1c2cc(OC)c(OC)cc2C(=O)N(C)C1c1cccs1 (centres undefined)	-4%	8%	4%	2%	0%
CN1CCN(C(=O)/C(C#N)=C/c2ccc(F)cc2)CC1	2%	1.8µM*	-17%	23%	-14%
COc1ccc(/C=C(\C#N)C(N)=O)cc1OC	nt	-7%[13.5 µM]	nt	nt	nt
Nc1nc2c(nnn2C2CC(O)C(CO)O2)c(=O)[nH]1 (centres undefined)	nt	nt	-8%	nt	nt
Cc1ccc(/C=N/n2c(-c3ccco3)n[nH]c2=S)cc1	-17%	nt	?	7.1µM*	?
COc1ccc(-c2coc3c(C)c4oc(=O)c(CC(=O)O)c(C)c4cc23)cc1	-1%	nt	-18%	9%	0%
CC(C)C[C@H](NC(=O)c1nc[nH]c1C(=O)NCCCCCN)C(=O)OCc1ccccc1	nt	nt	-4%	nt	nt
Cc1ccc(NC(=O)CSC2=C(C#N)C(c3ccco3)CC(=O)N2)cc1 (centres undefined)	-8%	14µM*	-7%	37%	-15%
CN(Cc1ccccc1)S(=O)(=O)c1ccc(NC(=S)NC(=O)C(C)(C)C)cc1	4%	13µM*	-2%	13µM*	?
Cc1ccc(NC(=O)CSc2nnc(CN3CCOCC3)n2-c2ccccc2)cc1	13%	3.2µM*	-16%	?	-2%
COCCCNC(=O)CNC(=S)N(Cc1ccccc1F)C1CCCCC1	7%	14µM*	-12%	7%	7%
CC(=O)OC[C@@H]1O[C@H](CCO/N=C(\C)CCN2CCCc3nc(C)c(C)cc32)C=C[C@@H]1OC(C)=O	-6%	-20%[13.5 µM]	nt	4%[10 µM]	5%[10 µM]
O=C(O)COc1ccc(Br)cc1/C=N\Nc1ccccn1	-83%	nt	-24%	2.2µM*	-21%
N#C/C(=C\c1ccco1)Sc1nc2ccccc2s1	?	13µM*	-8%	-10%	13µM*
CCc1nc2ccccc2n1CCc1ccccc1	-28%	5%	-15%	8.9µM*	2%
CC(=O)OC(/C(O)=C(\C#N)c1nc2ccccc2[nH]1)c1ccccc1 (centres undefined)	11%	?	-6%	14µM*	?
FC(F)(F)c1cc(-c2ccccc2)nc(N2CCOCC2)n1	7%	-1%	-7%	0.79µM*	-2%
O=C(COc1ccc(Cl)cc1)NN=C1CCCCCCC1	4%	nt	2%	8.9µM*	-15%
Cc1ccc(C(=O)NC(=S)Nc2cccc3c(C)cc(C)nc23)cc1	-6%	?	-3%	1µM*	4.5µM*
CCCCNC(=O)C[C@@H]1C[C@@]2(C(=O)OCC)CCC=C2N(Cc2ccc(Cl)cc2Cl)C1=O	nt	nt	-9%	nt	nt
CCCN(CCC)C(=O)CSc1nc2ccccc2c(=O)n1CC1COc2ccccc2O1 (centres undefined)	7%	11µM*	-6%	?	1%
CCN(CC)c1ccc(/C=C(\C#N)C(=O)c2ccc(Br)cc2)cc1	-10%	11µM*	-67%	?	?
CC1(O)C(=O)C=C2C=C3CCCN3C=C2C1=O (centres undefined)	-9%	?	nt	3%[10 µM]	0%[10 µM]
Cc1ccc(S(=O)(=O)NCCCCCCNS(=O)(=O)c2ccc(C)cc2)cc1	nt	nt	-6%	nt	nt
SMILES	Sfp PPTase inh	ALDH1A1 inh	PLK1 PBD inh	RORg inh	VP16 counter
CCN(CC(=O)Nc1c(F)cccc1F)C(=O)CCCN1C(=O)c2cccc3cccc(c23)C1=O	nt	nt	-8%	nt	nt
C/C(=N\NC(=S)NCc1ccccc1)c1ccc(Br)cc1	27%	?	0%	0.28µM*	0.5µM*
CCn1nc(NC(=O)c2ccncc2)c2cc3cccc(C)c3nc21	7%	?	2%	1%	4%
Cc1c(Cc2ccccc2)sc(NC(=O)/C=C/c2cccc3ccccc23)c1C(N)=O	-16%	?	7.5µM*	8%	-4%
COc1cc(/C=N/Nc2ccc(F)cc2F)cc(OC)c1O	-39%	?	27µM*	-18%	?
CCCOC(=O)c1cc(-c2ccc(/C=C3/C(=O)N(C)C(=O)C(C#N)=C3C)o2)ccc1Cl	nt	nt	19µM*	nt	nt
CC(=O)c1c(C)oc(C)c1CSCc1ccc(C(=O)O)o1	45µM*	?	?	1%	3%[0.365 µM]
CC(CCc1ccco1)NC(=O)c1cccc2c1C(=O)N(C1CCCCC1)C2 (centres undefined)	-27%	?	-2%	30%	5%
COc1cc(C)ccc1S(=O)(=O)NC(=O)C1(C)CCN1C(=O)C1(c2ccc(Cl)cc2)CCC1 (centres undefined)	nt	nt	-2%	nt	nt
Cc1noc(C)c1COc1ccc(C(=O)OCC(=O)N2CC3(C)CC2CC(C)(C)C3)cc1 (centres undefined)	-5%	?	-9%	-30%	0%
COC(=O)c1ccc(C)c(NC(=O)c2ccc(Cn3cc([N+](=O)[O-])cn3)o2)c1	1%	6%	-13%	12%	22%
O=C(N/N=C/c1ccc(OCc2ccccc2)cc1)c1cccs1	-6%	?	-9%	25%	-16%
COC(=O)c1c(C)[nH]c(C(=O)COC(=O)CCc2ccc(OC)c(OC)c2)c1C	nt	nt	-3%	nt	nt
COc1ccc2nc(NC(=O)c3ccccc3C(=O)O)sc2c1	8%	nt	-7%	-4%	-9%
NCCC[C@@H](CC(=O)N[C@@H]1CCNC[C@H]1C(=O)N[C@H](CC(=O)N[C@@H](CCC(=O)O)CC(=O)O)Cc1ccccc1)NC(=O)C[C@H](Cc1ccccc1)NC(=O)[C@@H]1CCCC[C@H]1N	-4%	-7%	nt	21%	1%
CC(=O)Nc1ccc(C(=O)CSc2nnnn2C2CCCC2)cc1	12%	16µM*	-11%	24%	-4%
CN(C)c1ccc(CNC(=O)CCNS(=O)(=O)c2cc(Br)cnc2N)cc1	-1%	nt	27µM*	-25%	-2%
CC1CCN(c2ncnc3c2cnn3-c2ccccc2)CC1	-12%	?	-7%	?	?
CS(=O)(=O)Nc1ccc(Nc2c3ccccc3nc3ccccc23)cc1	nt	6%[13.5 µM]	nt	nt	nt
Cc1cscc1-c1nc(NCC2CC2)nc2ccsc12	nt	nt	-5%	nt	nt
CCCCNC(=S)N/N=C1\C(=O)c2cccc3cccc1c23	15%	13µM*	-6%	?	?
